This is a sample that favours compounds with a hit; in the whole collection about 12% have one here.
Pf growth 96h – P. falciparum growth inhibition at 96 hour, primary screen for plastid delayed-death inhibitors; Potency, µM (highest dose often 28.7 µM), inactives show at the top dose activity change, negative = inhibition, actives largely listed as inhibitors; AID 504834; 6.9% of 320,000 active; P. falciparum luciferase reporter growth, 96 h; further: potency means the concentration at half of the fitted maximal effect; on the % scale 0 is the no-effect control and ±100 the full control effect
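Parasite growth measured via integrated firefly luciferase reporter in P. falciparum. Infected erythrocytes at 2% hematocrit, 0.05% parasitemia final were treated 96 hours at 37 C under 5% CO2, and luminescence was read.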
Sm TGR block – blocks Schistosoma mansoni thioredoxin glutathione reductase. AID 485364. purified TGR, DTNB reduction, TNB absorbance 405 nm. 3% of 360,000 active. Potency, µM (titrated, usually from 114 µM), without a hit: at the top dose activity change, negative = inhibition, actives largely listed as inhibitors. Q962Y6; further: potency means the concentration at half of the fitted maximal effect; on the % scale 0 is the no-effect control and ±100 the full control effect; nearly all actives have a fitted effect of over 60% in size
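First, TGR (20 nM dispensed) and NADPH were mixed with compound. Second, a 15 min room-temperature incubation followed. Third, further NADPH and then DTNB were added to start the reaction. Finally, TNB absorbance was monitored kinetically.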
SARS PLpro yeast-1 – SARS-CoV PLP inhibition in yeast. S. cerevisiae expressing SARS-CoV PLpro, growth rescue. Potency, µM (doses to about 32.9 µM), for the others: at the highest dose activity, positive = growth rescue, most hits filed as activators. 0.19% of 330,000 active; calls by dose curve; further: potency means the concentration at half of the fitted maximal effect; 0% is about no effect; nearly all actives have a fitted effect of over 55% in size
Pf growth 48h – P. falciparum growth inhibition at 48 hours (one generation); 5.9% of 310,000 active; P. falciparum luciferase growth in erythrocytes, 48 h; Potency, µM (titrated, usually from 28.7 µM), for inactives: at the highest dose activity change, negative = inhibition, hits mostly inhibitors; AID 504832; further: potency means the concentration at half of the fitted maximal effect; on the % scale 0 is the no-effect control and ±100 the full control effect
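Luciferase-expressing P. falciparum in infected erythrocytes (2% hematocrit, 0.1% parasitemia final) in RPMI 1640/0.5% Albumax were exposed to compound for 48 hours at 37 C, 5% CO2; growth read as luminescence.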
SARS PLpro yeast-2 – Inhibits SARS-CoV PLP in yeast, hit validation; calls only; AID 652038; shares compounds with SARS PLpro yeast-1; 19% of 1,000 active; yeast expressing SARS-CoV PLpro, growth phenotype rescue; call rule not given here
Numbers without * were called inactive; i = inactive; ? = inconclusive; nt = not tested or not shown; + = active, no number. Unless noted, the call rests on the fitted dose curve; in most records, active means well fitted curve in the direction sought with a large enough effect; inconclusive means small, poorly fitted or top-dose-only effect, or another doubt; inactive means no such curve, though single readings can be large; an effect the other way counts as inactive or inconclusive.

SMILES | Pf growth 96h | Sm TGR block | SARS PLpro yeast-1 | Pf growth 48h | SARS PLpro yeast-2
NC(=O)C1CCN(C(=O)c2cc(Cl)c3c(c2)OCCO3)CC1 | nt | nt | 2.5µM* | nt | i
O=C(/C=C/c1ccccc1Cl)c1ccccc(=O)c1O | 3.7µM* | 4.5µM* | ? | 5.2µM* | +
O=C(NCCc1ccc(Cl)cc1)c1cccn1-c1nnc(N2CCCC2)s1 | nt | 8% | nt | nt | nt
COC(=O)c1ccc(C2CC(=O)Nc3c2c(C)nn3-c2nc(C)cc(C)n2)cc1 (stereo not drawn) | nt | 0% | nt | nt | nt
O=c1c2ccccc2nc(N/N=C/c2c(O)ccc3ccccc23)n1O | 0.47µM* | 2% | 13µM* | 0.52µM* | +
C=CC[C@H](CC(=O)N(CCO)Cc1ccccc1)C(=O)NCCOC(=O)[C@@H](CC=C)CC(=O)OC(C)(C)C | nt | nt | 5% | nt | nt
CCc1nnc(SCc2cccc(Cl)c2)c2cc3sccc3n12 | nt | 0% | nt | nt | nt
Cc1cccc(NC(=O)CN(C)S(=O)(=O)c2ccc3c(c2)c(=O)n(C)c(=O)n3C)c1 | nt | 1% | nt | nt | nt
CN(C(=O)c1ccc(NC(=O)C2CCCN(C(=O)OC(C)(C)C)C2)cc1)C1CCCC1 (stereo not drawn) | nt | nt | ? | nt | i
Cc1ccc(N2CC(C(=O)OCC(=O)Nc3ccccc3C)CC2=O)cc1 (stereo not drawn) | -5% | 0% | ? | 16% | ?
C#CC[N+]1(CC#Cc2ccc(C)cc2)CCCCC1 | ? | -25% | 20µM* | 1.7µM* | i
COc1cccc(/C=C(\C#N)c2nc3ccccc3c(=O)[nH]2)c1OC | nt | 1% | nt | nt | nt
CCOc1cc(N2CCCC2)ccc1[N+](=O)[O-] | 6.6µM* | 4% | ? | 10% | i
O=C(c1ccc(-c2cccc([N+](=O)[O-])c2)o1)N1CCN(c2ccc([N+](=O)[O-])cc2)CC1 | ? | -18% | -1% | ? | nt
S=C(NCc1ccccc1)N/N=C/c1cccs1 | ? | 1% | 5.6µM* | 7.4µM* | +
COc1ccc(/C=C/C(=O)OCC(=O)N2CC(=O)Nc3ccccc32)cc1S(=O)(=O)N1CCOCC1 | ? | -6% | -2% | ? | nt
COc1cc(NC(=O)CCCNC(=O)Cn2cnc3sc(C)c(C)c3c2=O)cc(OC)c1OC | 0% | 10% | 5% | -4% | nt
NC(=S)N/N=C\c1ccccc1OCc1ccccc1 | ? | -5% | 11µM* | -11% | +
CC1(c2nnc(Cc3ccccc3)o2)CC(c2ccc(OC(F)(F)F)cc2)=NO1 (stereo not drawn) | 54% | -6% | 10µM* | 0% | i
Cc1cc(C(=O)NN=C2CCCCC2)c2ccccc2n1 | 20% | 18% | 13µM* | 8% | i
CN1CCCN(Cc2ccccc2Br)CC1 | ? | ? | -3% | 15% | nt
CC1(C)Cc2c(C#N)c(NCc3ccco3)nc(-c3ccco3)c2CO1 | nt | 7.9µM* | ? | -26% | i
CN(C)Cc1cc(C(C)(C)c2cc(CN(C)C)c(O)c(CN(C)C)c2)cc(CN(C)C)c1O | nt | 2% | 13µM* | 4.1µM* | i
Cc1[nH]c2ccccc2c1/C=N/NC(=O)c1ccccc1 | 2% | -2% | -1% | 5% | nt
Cc1ncc(CO)c(/C=N/Nc2cccc(Cl)n2)c1O | 45% | -11% | 2% | ? | nt
SMILES | Pf growth 96h | Sm TGR block | SARS PLpro yeast-1 | Pf growth 48h | SARS PLpro yeast-2
O=C(N=C1SC2CS(=O)(=O)CC2N1c1cccc(Cl)c1Cl)C1CC1 (stereo not drawn) | -10% | -5% | -2% | -15% | nt
O=c1cc(CO)oc(C(Nc2ccccn2)c2ccccc2Cl)c1O (stereo not drawn) | ? | ? | 13µM* | ? | i
CCN1C(=O)CSC1=Nc1cccc(C(=O)O)c1 | ? | -1% | -9% | 3% | nt
CN(C(=O)CSc1nc2ccc(NC(=O)COc3ccccc3Cl)cc2s1)c1ccccc1 | nt | 5% | nt | nt | nt
CCN(CC)C(=O)CSc1nc2ccc(NC(=O)CSc3nccn3C)cc2s1 | ? | -13% | -8% | 8.3µM* | nt
CSc1ccc(CNC(=O)C2CCN(c3nnc(-n4cccc4CNc4ccc(C)cc4)s3)CC2)cc1 | nt | -8% | nt | nt | nt
